From PubChem BioAssay AID493014 (National Center for Advancing Translational Sciences (NCATS), 2011)
The campaign covered roughly 340,000 compounds. About 170 (0.05%) were called active. Roughly 26% stayed inconclusive and do not appear here. Calls follow the shape of the dose curve; as a rule, active = well fitted inhibition curve with a large enough effect in the signal ratio, with a control signal flat (not every such curve was filed as active); inconclusive = small, poorly fitted or top-dose-only effect, or effect the other way, or a change in a side signal; inactive = flat fitted curve, though single readings scatter; the % refers to the signal ratio. What follows is part of a selection rich in actives, with near analogues and random picks from the rest.

Experiment: qHTS Assay to Find Inhibitors of Chronic Active B-Cell Receptor Signaling
Details: ABC-DLBCL IkBa-CBG/CBR reporter, luminescence ratio, 4 h; series mostly up to 46.1 µM
Text: NIH Molecular Libraries Probe Production Network [MLPCN] NIH Chemical Genomics Center [NCGC] MLPCN Grant: 1 R03 DA031086-01A1 PI Name: Dr. R. Eric Davis NCGC Assay Overview: Diffuse large B-cell lymphoma (DLBCL) is the most common category of non-Hodgkin lymphoma, with ~20,000 new cases per year in the United States. DLBCL should be regarded as a collection of different neoplasms. Microarray gene expression analysis has defined two principal types of DLBCL, named for their similarity to normal B cell stages or activation states: a germinal center B-cell (GCB) type, and an activated B-cell (ABC) type. In ABC-DLBCL, a constitutive high-level activity of the NF-kappaB family of transcription factors has been observed (1) and NF-kappaB target genes are more highly expressed in ABC primary tumors than in GCB tumors. Functional studies have shown a constitutive high-level activity of the IkappaB (inhibitor of kappa-B) kinase (IKK) complex. […] Further analysis of DLBCL primary tumors for NF-kappaB target gene expression imply that although CARD11 is required for constitutive IKK activity in all ABC-DLBCL lines, mutations in CARD11 may be the root cause of IKK activation only in lines or tumors with such mutations. In other words, CARD11 mutations may explain NF-kappaB activation in only 10% of ABC-DLBCL cases. […] This process has been termed 'chronic active BCR signaling' (CABS). The goal of this screen is to find small-molecule inhibitors of the CABS pathway found in ABC-DLBCL lines using a cell-based assay that measures IkappaBalpa stability, which has already been extensively validated in the OCI-Ly3 line (PubChem AID:445; REF: 4). […] The assay uses green (CBG68) and red (CBR) emitting beetle luciferases [Chroma-GloTM developed by Promega Corp.] where the green luciferase is fused to IkappaBalpha and the red luciferase is present in its native state. Both luciferase genes are stably present in the TMD8 human ABC DLBCL cell line, but their expression is under the control of tetracycline-inducible promoters. Following the addition of doxycycline to induce expression of the luciferases, the green luminescence in control cultures rises only slowly because the CBG fusion partner IkappaBalpha is targeted by IKK activity for rapid degradation. In contrast, green luminescence rises rapidly in the presence of proteasome inhibitors or IKK inhibitors. The rise in red luminescence of CBR is not affected by proteasome or IKK inhibitors, and serves as normalization for cell number and nonspecific effects. Compounds were screened as a concentration-titration series that ranged from 46 uM to 3 nM.
NCGC Assay Protocol Summary: Cells were seeded in 1536-well plates at 5000 cells/4uL in IMDM medium containing 0.5% FBS, w/o phenol red, 1% penicillin/streptomycin. Then, 23 nL of compounds or DMSO were delivered to each well using a pin tool. One uL 20ng/ml doxycycline was then dispensed into white solid 1536-well plates and the plates were incubated at 37C/5% C02 in a cell incubator for 4 hrs. Then 4 uL luminescent substrate mix (in-house prepared: 150 mM Tris-Cl, pH 7.6, 3 mM MgCl2, 1% Triton X-100, 5 mM DTT, 0.2 mM CoA, 0.15 mM ATP, 5 mM D-luciferin, final concentrations) was added to each well. The plate was incubated at r.t. for 10-15 min. The plates were measured on a ViewLux plate reader for green luminescence (540/20 nm filter) and red luminescence (618/8 nm filter). The green and red luminescent signals were corrected for red and green luminescence filter overlap using previously determined filter calibration constants (determined using the procedure outlined in the Promega Technical Manual; REF 4). The %Activity was determined from the ratio of corrected green/red luminescent values. MG132 were used as control. […] Red luminescent %Activity was normalized to the difference between red luminesence in basal cells (0%Activity) and zero luminescence (-100% Activity). […]

Potency, inactive:
Cn1c(CC(=O)NNC(=O)c2ccccc2F)nc2ccccc21, C=CC[C@H](CC(=O)OC(C)(C)C)C(=O)OC[C@H]1CCCN1C(=O)[C@H](CC=C)CC(=O)N(CCO)Cc1ccccc1, COc1ccccc1CNC(=O)c1ccc(Cl)c(S(=O)(=O)N2CCCC2)c1, Cc1cc(C)cc(OCC(=O)Nc2ccc(N3CCOCC3)cc2N2CCOCC2)c1, O=C(NC1CCCCCC1)C1CCN(C(=O)c2ccc(Cl)cc2)CC1, COc1ccc(/C=N/Nc2cc(N3CCOCC3)nc(C)n2)c(OC)c1, Cc1ccccc1-c1cc(C(=O)NCc2cccs2)n(CC2CC(c3cccnc3)=NO2)n1 (centres undefined), CC1Sc2ccc(C(=O)NCc3ccccc3Cl)cc2NC1=O (centres undefined), Cc1ccc(NC(=O)c2ccc(Cl)nc2)cc1S(=O)(=O)N1CCOCC1, COc1cc(OC)cc(C(=O)N[C@H](C(=O)NNC(=O)c2ccc(Br)cc2)C(C)C)c1, COc1cc(OC)cc(-c2c(-c3cccs3)c3cc(-c4ccc(OC)nc4)ccc3n2C)c1, COc1cccc(NC(=O)COC(=O)c2ccc3ccccc3n2)c1, COc1ccc(-c2noc(CCC(=O)N3CCN(c4cccc(C)c4)CC3)n2)cc1, CN(CC(=O)NC1CCN(Cc2ccccc2)CC1)S(=O)(=O)c1ccc(Cl)s1, CC(C)c1ccc(S(=O)(=O)N2CCN(C(C)C(=O)NC3CCCC3)CC2)cc1 (centres undefined), O=C1Nc2ccccc2/C1=C/c1ccnc2ccccc12, Cc1cc(Cl)c2oc(C(=O)N(C)C(C)c3ccccn3)c(C)c2c1 (centres undefined), Cc1onc(-c2c(F)cccc2Cl)c1C(=O)OCC(=O)N1C(C)CCCC1C (centres undefined), C[C@H]1COC(=O)[C@H](CC(=O)OC(C)(C)C)C/C=C\C[C@@H](CC(=O)N[C@H](CO)Cc2ccccc2)C(=O)N1, CCN1C(=O)[C@@H]2[C@@H](c3ccc(-c4ccccc4)cc3)N3CCCC[C@@]3(C(=O)OC)[C@@H]2C1=O, CC(NC(=S)Nc1ccc(OC(F)F)cc1)c1ccc(F)cc1 (centres undefined), Cc1ccc(-n2ncc(C(=O)NC3CC3)c2C2CCN(C(=O)OC(C)(C)C)CC2)c(C)c1, Cc1cccc(NC(=O)c2ccc(S(=O)(=O)N(C)c3ccccc3)cc2)n1, O=C(COc1ccc(F)cc1Br)NCC1COc2ccccc2O1 (centres undefined), COc1cc(Cl)ccc1OCc1cc(C(=O)N(C)CCc2c(C)n[nH]c2C)no1, CCOC(=O)N1CCN(S(=O)(=O)c2ccc(OC)cc2)CC1, Fc1ccccc1-c1cc2cc3c(cc2cn1)OCO3, CCN(CC(=O)Nc1ccc(OC)cc1)C(=O)CSCc1ccc(C)cc1, Cc1ccnc(N2C(=O)c3ccc([N+](=O)[O-])cc3C2=O)c1, Cc1ccc(C)c(OCCC(=O)Nc2cccc(S(=O)(=O)N3CCCC3)c2)c1, C#CCOCCOCCOCCNc1nc(N2CCN(C(=O)[C@H](CO)n3cc([C@@H](N)C(C)C)nn3)CC2)nc(N2CCN(C(=O)[C@H](CCC(=O)O)n3cc([C@@H](N)[C@H](C)CC)nn3)CC2)n1, COc1ccc(NC(=O)CN2C(=O)COc3ccc(S(=O)(=O)N4CCOCC4)cc32)c(OC)c1, Cc1ccc2c(CN3CCN(S(=O)(=O)c4ccccc4C(F)(F)F)CC3)cc(=O)oc2c1, Nc1cc(N)nc(SCC(=O)Nc2cccc(S(=O)(=O)N3CCCCC3)c2)n1, CCN1C(=O)[C@@H]2[C@@H](c3ccc(-c4ccc(OC)cc4)c(OC)c3)N3CCC[C@@]3(C(=O)OC)[C@@H]2C1=O, O=C(CNS(=O)(=O)c1ccc2c(c1)OCCCO2)N1CCN(c2ccc(F)cc2)CC1, C/C=C/c1ccc(OCC(=O)NNC(=O)CN(C)S(=O)(=O)c2ccc(C)cc2)c(OC)c1, COc1cc(C(=O)NCc2ccncc2)cc(Br)c1OCc1ccccc1, Cc1cccc(N(Cc2ccccc2)C(=O)c2cc(S(=O)(=O)N3CCOCC3)ccc2F)c1, COc1ccc(-c2csc3ncnc(N4CCN(S(=O)(=O)c5cccc(F)c5)CC4)c23)cc1, O=C(Cc1ccc(S(=O)(=O)N2CCOCC2)s1)N1CCN(c2ccc(C(F)(F)F)cc2[N+](=O)[O-])CC1, COc1ccc(S(=O)(=O)N2CCCCCC2)cc1NC(=O)Cc1ccc(OC)c(OC)c1, O=C(NCCC(=O)N1O[C@@H]2C=C[C@H]1C2)OCC1c2ccccc2-c2ccccc21, Cc1c(C(=O)Nc2cccc(S(=O)(=O)N3CCOCC3)c2)oc2ccccc12
